Results on 40 molecules are retold here after PubChem BioAssay (NCATS).

Calls of active or inactive are those of the source. Where a call stands in place of a potency, no number is given. Calls come from the whole dose curve; as a rule, active = well fitted inhibition curve with a large enough effect; inconclusive = small, poorly fitted or top-dose-only effect; inactive = no such curve, though single readings can be large or run the other way.

A short description of the test: qHTS assay for measurement of the activity of small molecule inhibitors on Zika virus induced Caspase-3 activity in human astrocytoma cells (AID 1224859). The conditions noted are these: SNB-19 ZIKV-induced caspase-3/7, luminescence, 6 h; series mostly up to 45.7 µM. An excerpt: National Center for Advancing Translational Sciences [NCATS]
Johns Hopkins University School of Medicine
Increase in the Caspase-3 activity indicates an activation of apoptosis cell death pathway caused by Zika virus infection in certain types of neuronal cells including human neural progenitor cells (hNPCs), astrocytes, and astrocytoma cell line (SNB-19). This cell-based caspase-3 activity assay measures the increased caspase-3 activity in the astrocytoma cell line (SNB-19) after a 6-hour Zika virus infection with a luminescence readout. A decrease in the luminescence signal in this assay by small molecule treatment indicates an inhibitory effect of that small molecule on the Zika virus induced caspase-3 activity that may correlate with its effect on reduction of Zika virus caused cell death.
The medium for SNB-19 cells is composed of RPMI 1640 (ATCC, Cat.# 30-2001), 10% fetal bovine serum (FBS) (GE healthcare Life Sciences, Cat.# SH30071.03), and 1% Pen/Strep (Gibco, Cat.# 15140-122). A Caspase-Glo 3/7 assay kit (catalog number G8092; Promega, Madison, WI) was used to detect caspase-3 activity induced by Zika virus infection in human cells. The reagent mixture was reconstituted as described in the protocol from the manufacturer. Polystyrene tissue culture treated and PDL coated white plates were obtained from Greiner Bio-One (Monroe, NC). Cells were seeded in 384- or 1536-well assay plates and cultured at 37 C with 5% CO2 for 16 to 20 hours. The typical cell seeding density in the 1536-well plate assay is 250 cells/well in 3ul medium for SNB-19 cells in tissue culture treated plates. Compounds were added to cells and incubated for one hour before addition of ZIKV solution to cells (2 FFU/cell). After incubation at 37 C with 5% CO2 for 6 hours, the reagent mixture of Caspase-Glo 3/7 assay kit was added to each well, followed by incubation at room temperature for 30 minutes. The luminescence intensity of the assay plates was measured using a ViewLux plate reader (PerkinElmer). Data were normalized by using the cell-containing wells without ZIKV as a negative control (0% induction of caspase 3/7 activity) and wells containing ZIKV infected cells (Caspase-3 activity induced) as a positive control (100% induction of caspase 3 activity). The percentage inhibitions of the increased Caspase-3 activity by small molecule inhibitors were then calculated.
Background: In qHTS, concentration-response curves come from the screen itself.
With `CC(C)NCC(O)c1ccc(O)c(O)c1` (stereo not given), the Potency result was “inactive”.

On to `O=C(c1ccc(F)cc1)C1CCN(CCn2c(=O)[nH]c3ccccc3c2=O)CC1`, for which the Potency result is “inactive”.

In the case of `CC(C)(Oc1ccc(C2CC2(Cl)Cl)cc1)C(=O)O` (stereo not given), the Potency result was “inactive”.

In the case of `OCCN(CCO)c1nc(N2CCCCC2)c2nc(N(CCO)CCO)nc(N3CCCCC3)c2n1`, the Potency result was “inactive”.

Consider `O=C(c1ccc(OCCN2CCCCC2)cc1)c1c(-c2ccc(O)cc2)sc2cc(O)ccc12`, for which the Potency result is “inactive”.

With `CN(C)CCOC(c1ccccc1)c1ccccc1`, the Potency entry was “inactive”.

Consider `CN(C)c1nc(N(C)C)nc(N(C)C)n1`, for which the Potency result is “inactive”.

For `C[C@H]1c2cccc(O)c2C(O)=C2C(=O)[C@]3(O)C(O)=C(C(N)=O)C(=O)[C@@H](N(C)C)[C@@H]3[C@@H](O)[C@@H]21`, the Potency result is “inactive”.

As for `CN(Cc1cnc2nc(N)nc(N)c2n1)c1ccc(C(=O)N[C@@H](CCC(=O)O)C(=O)O)cc1`, the Potency entry is “inactive”.

With `NC(=O)OCC(COC(N)=O)c1ccccc1`, the Potency result is “inactive”.

Consider `NCCc1cnc[nH]1`, for which the Potency result was “inactive”.

As for `OCCN1CCN(CCCN2c3ccccc3Sc3ccc(C(F)(F)F)cc32)CC1`, the Potency result was “inactive”.

Turning to `CN1CCN(C2=Nc3cc(Cl)ccc3Nc3ccccc32)CC1`, the Potency result is “inactive”.

`O=C1c2c(O)ccc(O)c2C(=O)c2c(NCCNCCO)ccc(NCCNCCO)c21`: the Potency result was “inactive”.

Take `Nc1ccn([C@H]2CC[C@@H](CO)O2)c(=O)n1`: the Potency result is “inactive”.

As for `O=c1[nH]cc(F)c(=O)[nH]1`, the Potency result is “inactive”.

Regarding `Clc1ccc(C(c2ccccc2Cl)C(Cl)Cl)cc1` (stereo not given), the Potency result was “inactive”.

Consider `NS(=O)(=O)c1cc2c(cc1Cl)NCNS2(=O)=O`, for which the Potency result was “inactive”.

For `CCOC(=O)C(C)(C)Oc1ccc(Cl)cc1`, the Potency entry is “inactive”.

On to `CC(C)(C)C(=O)Oc1ccc(S(=O)(=O)Nc2ccccc2C(=O)NCC(=O)O)cc1`, for which the Potency entry was “inactive”.

Take `CS(=O)(=O)Nc1ccc([N+](=O)[O-])cc1Oc1ccccc1`: the Potency entry was “inactive”.

Regarding `Nc1nnc(-c2cccc(Cl)c2Cl)c(N)n1`, the Potency entry was “inactive”.

Turning to `CC(C)Cc1ccc(C(C)C(=O)O)cc1` (stereo not given), the Potency entry was “inactive”.

In the case of `CC1COc2c(N3CCN(C)CC3)c(F)cc3c(=O)c(C(=O)O)cn1c23` (stereo not given), the Potency entry is “inactive”.

Regarding `CCN1CCCC1CNC(=O)c1cc(S(=O)(=O)CC)c(N)cc1OC` (stereo not given), the Potency result is “inactive”.

Consider `CS(=O)(=O)CCNCc1ccc(-c2ccc3ncnc(Nc4ccc(OCc5cccc(F)c5)c(Cl)c4)c3c2)o1`, for which the Potency entry is “inactive”.

In the case of `C[C@](N)(Cc1ccc(O)c(O)c1)C(=O)O`, the Potency entry is “inactive”.

Take `CN(C)C(=O)C(CCN1CCC(O)(c2ccc(Cl)cc2)CC1)(c1ccccc1)c1ccccc1`: the Potency entry is “inactive”.

As to `CN1CCC(=C2c3ccccc3C=Cc3ccccc32)CC1`, the Potency entry was “inactive”.

On to `Cc1ccccc1N1C(=O)c2cc(S(N)(=O)=O)c(Cl)cc2NC1C` (stereo not given), for which the Potency result is “inactive”.

As to `CCOC(=O)Nc1ccc(NCc2ccc(F)cc2)nc1N`, the Potency result was “inactive”.

Take `O=C1Cc2cc(CCN3CCN(c4nsc5ccccc45)CC3)c(Cl)cc2N1`: the Potency entry is “inactive”.

Consider `CCCNCC(O)COc1ccccc1C(=O)CCc1ccccc1` (stereo not given), for which the Potency result was “inactive”.

`Nc1nc2c(ncn2COC(CO)CO)c(=O)[nH]1`: the Potency result was “inactive”.

In the case of `NC(=O)NO`, the Potency result was “inactive”.

Consider `NC(CO)C(=O)NNCc1ccc(O)c(O)c1O` (stereo not given), for which the Potency result is “inactive”.

Regarding `NC12CC3CC(CC(C3)C1)C2`, the Potency entry is “inactive”.

Regarding `CCOC(=O)c1ncn2c1CN(C)C(=O)c1cc(F)ccc1-2`, the Potency result is “inactive”.

In the case of `COc1ccccc1OCCNCC(O)COc1cccc2[nH]c3ccccc3c12` (stereo not given), the Potency result is “inactive”.

For the molecule `Fc1ccc([C@@H]2CCNC[C@H]2COc2ccc3c(c2)OCO3)cc1`, the Potency result is “inactive”.
